From PubChem BioAssay come the findings set out here.

The nature of assay [1]: P. berghei load reduction in hepatocytes – cell-based, HepG2, luciferase luminescence, HepG2 viability, primary screen (AID 624349; in the data active = parasite load remaining mostly below about 12%, no sharp cut-off; inactive = mostly above about 10%;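 note: 100% = mean of DMSO negative control wells on the same plate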). The note with it: P. berghei liver stage in HepG2, luciferase luminescence, concentration not given here; parasite load remaining: stronger effect = lower value; viability: measured here: HepG2 viability without parasites.
A short description of assay [2]: Wnt pathway potentiators raising nuclear beta-catenin – imaging, WNT3A-conditioned medium, mouse C2C12, NPC library, primary screen (AID 1117326; in the data active = nuclear beta-catenin stimulation mostly above about 4.2%, no sharp cut-off; inactive = mostly below about 10%). The note with it: stronger effect = higher value.
Assay [3] is described as follows: stimulators of insulin release from INS-1E, primary screen, cell-based, 5 mM glucose, NPC library (AID 1117329;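 active = compound raises insulin release from rat beta cells at 5 mM glucose, no numeric limit stated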). The note with it: rat INS-1E insulin secretion, at 10 µM, stronger effect = higher value.
Assay [4] in a line: growth inhibition of GSK3B-pretreated HCT116 cells – cell-based, CellTiter-Glo, 0.2 to 20 µM (AID 1117336;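 active = compounds lowering colon cancer cell viability after pretreatment blocking the GSK3B kinase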). The note with it: HCT116 viability after GSK3B inhibitor, at 20 µM, stronger effect = higher value.
Assay [5] is described as follows: inhibition of endothelial tube formation, primary screen, imaging, VEGF stimulated, CD31 staining, tube area, NPC library (AID 1117340;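 active = compound that reduces growth-factor-driven endothelial tube area in a mixed cell culture, no cutoff stated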). The note with it: VEGF-stimulated ADSC/ECFC co-culture, at 10 µM, stronger effect = higher value.
Assay [6] in a line: GLP1 release stimulators, primary, NCI-H716, NPC library (AID 1117341;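 active = compound raises GLP1 secretion from the human gut endocrine cells, with no numeric limit stated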). The note with it: NCI-H716 cells, at 10 µM, stronger effect = higher value.
A short description of assay [7]: HCT116 colon cancer cell growth inhibition, primary screen, CellTiter-Glo luminescence, NPC library (AID 1117342;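 active = compounds that lower survival of HCT116 colon cancer cells in the luminescence readout, no numeric limit stated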). The note with it: at 20 µM (top of the series). (In general: ATP-based viability assays read luminescence as a measure of living cells.)
The nature of assay [8]: reduced SW480 viability measured with CellTiter-Glo, NPC library, primary (AID 1117343;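 active = compounds that lower viability of the colon cancer cells in the luminescence readout, with no numeric limit stated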). The note with it: CellTiter-Glo luminescence; at 20 µM (top of the series).
Assay [9] is described as follows: NPC library primary testing for decreased DLD-1 cell viability via CellTiter-Glo (AID 1117346;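 active = compounds that lower survival of DLD-1 colon cancer cells in the luminescence readout, no cutoff given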). The note with it: DLD-1 viability, CellTiter-Glo luminescence; at 20 µM (top of the series).
Assay [10] can be described thus: EMT-state selective cytotoxicity in co-culture – imaging, PC-3E GFP, TEM4-18 mCherry, primary screen (AID 1345086;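 active = compounds killing one labelled cell type while sparing the other, by normalised counts and ratio limits, not self-fluorescent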;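 for all read-outs here: cells exposed to compound for 72 h before imaging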;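 for red/green cell ratio (normalised): normalised mesenchymal count divided by normalised epithelial count so high means epithelial killing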). The note with it: PC-3E GFP / TEM4-18 mCherry co-culture, imaging cell counts, at 1 µM; for red/green cell ratio (normalised): actives lie on both sides.
Assay [11] can be described thus: viability loss with induced miR-34 in A549 – imaging, A549 dox-inducible miR-34, nuclei and caspase counts, primary screen (AID 1347080). The note with it: A549 miR-34 inducible, Hoechst nuclei count, 48 h.
The nature of assay [12]: MELAS cybrid and Rieske KO viability enhancers – cell-based, MELAS cybrids, Rieske KO mouse fibroblasts, CellTiter-Glo, primary screen (AID 1508586;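 active = mean z-score across replicates of 1.96 or higher in either the MELAS or the Rieske mutant cell line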;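 note: z relative to plate mean and SD of compound and empty wells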). The note with it: low glucose.
Assay [13] addresses NAD(+) hydrolase SARM1 (Homo sapiens) (UniProt Q6SZW1). Kind of assay: blocking NAD cleavage by SARM1 SAM-TIR – cell lysate, NAD-Glo luminescence (AID 1508614;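 active = compound whose remaining NAD level is above about 45 nM, limit read from the data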;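 note: higher remaining NAD means stronger inhibition of SARM1 NADase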). The note with it: SAM-TIR HEK293T lysate NADase, at 1 µM, stronger effect = higher value.
Assay [14] in a line: galactose survival enhancers in mitochondrial complex I cybrids – cell-based, galactose medium, ATP luminescence, primary screen (AID 1645843;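 active = z-score of at least 1.8 in each of two replicates, scored against plate mean and spread of sample wells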;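 note: positive z means more ATP and so rescue of galactose-driven cybrid death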). The note with it: complex I mutant cybrid cells, 72 h, stronger effect = higher value.
Assay [15] can be described thus: compounds altering circadian rhythm period length – cell-based, LOPAC library, luminescence reporter (AID 2774; call rule not given here;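 note: values are relative to mean of DMSO wells on each plate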). The note with it: circadian reporter cells, at 7 µM, actives lie on both sides.
Assay [16] in a line: compounds altering viability of human ES cells (AID 493140; call rule not given here;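 note: cells exposed to compounds for four days before counting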). The note with it: human embryonic stem cell survival screen; stronger effect = higher value.
The test system of assay [17] is Hepatitis C virus NS3 helicase. As to the kind of experiment: blockers of NS3h binding to ssDNA – biochemical, fluorescence polarization, LOPAC1280 library, primary screen (AID 687035; in the data active = inhibition above about 37%). The note with it: Purified HCV NS3 helicase, Cy5-dT15 ssDNA binding fluorescence polarization; stronger effect = higher value; concentration not given here. (Fluorescence polarisation rises when a labelled molecule tumbles more slowly, as on binding a larger partner.)

The subject of assay [18] is Aerobactin synthetase IucA (Klebsiella pneumoniae, hypervirulent). As to the kind of experiment: biochemical IucA inhibition screen of LOPAC library by absorbance (AID 1346212; call rule not given here;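 note: 100% = no compound wells and 0% = no enzyme wells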). The note with it: IucA enzyme assay, absorbance (OD) readout; stronger effect = lower value;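 tested at 8 µM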.
The mark [19] stands for this setting: measured here: epithelial PC-3E GFP cell survival.
The mark [20] stands for this setting: measured here: mesenchymal TEM4-18 mCherry cell survival.
Where [21] appears, read: measured here: relative caspase fold change +Dox/-Dox.
The mark [22] stands for this setting: measured here: total cells with miR-34 induction, stronger effect = lower value.
Where [23] appears, read: measured here: total cells without miR-34 induction.
The mark [24] stands for this setting: MELAS cybrid survival, CellTiter-Glo 48 h, stronger effect = higher value.
Where [25] appears, read: Rieske KO mouse fibroblast survival, CellTiter-Glo 72 h.

Where “and” joins values, the source holds several entries; their conditions need not be identical. Equal entries are not always repeated. Calls of active or inactive are those of the source.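 Rule for the calls, unless noted: active = compounds whose cell count with miR-34 switched on is under 0.7 times the count with it off; inactive = the rest.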

Chain of NAD(+) hydrolase SARM1 (Homo sapiens) (Q6SZW1 whole entry, looked up): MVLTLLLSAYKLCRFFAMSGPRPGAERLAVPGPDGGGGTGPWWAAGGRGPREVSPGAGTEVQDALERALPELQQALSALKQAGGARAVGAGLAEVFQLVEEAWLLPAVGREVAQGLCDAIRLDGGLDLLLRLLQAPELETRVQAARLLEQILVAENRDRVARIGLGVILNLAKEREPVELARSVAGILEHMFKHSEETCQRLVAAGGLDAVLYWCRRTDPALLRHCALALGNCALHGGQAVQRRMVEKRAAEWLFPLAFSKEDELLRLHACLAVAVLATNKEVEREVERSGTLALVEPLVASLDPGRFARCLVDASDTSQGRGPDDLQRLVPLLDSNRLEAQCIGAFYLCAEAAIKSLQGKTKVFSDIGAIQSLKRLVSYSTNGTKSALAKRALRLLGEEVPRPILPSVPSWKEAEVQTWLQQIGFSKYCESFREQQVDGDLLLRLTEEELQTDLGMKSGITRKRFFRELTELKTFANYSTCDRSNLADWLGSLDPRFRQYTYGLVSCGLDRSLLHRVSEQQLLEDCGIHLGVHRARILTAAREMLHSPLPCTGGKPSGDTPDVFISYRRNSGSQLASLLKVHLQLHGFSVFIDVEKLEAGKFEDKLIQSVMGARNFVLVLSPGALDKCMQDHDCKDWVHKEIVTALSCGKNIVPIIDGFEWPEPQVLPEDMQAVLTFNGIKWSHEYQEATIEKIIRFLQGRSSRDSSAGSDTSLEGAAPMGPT

In general, viability refers to a read-out of living cells in per cent, often relative to untreated cells. `O=C(O)Cc1ccccc1`: in assay [1], the parasite load remaining is 25.8% (inactive) and 52.8% (inactive). The viability in assay [1] is 91.1% and 112%. The nuclear beta-catenin stimulation in assay [2] (at 10 µM) is 0.2% (inactive); in assay [2] (stimulation, at 2 µM), 0.3%. Moreover, the insulin secretion stimulation in [3] is -1.1% (inactive). Besides, in assay [4], the viability decrease is -0.05% (inactive). In addition, the tube area decrease in assay [5] was -39.3% (inactive). Also, the GLP1 secretion stimulation in [6] is -0.3% (inactive). For the same molecule, the inhibition of viability in [7] is -9.8% (inactive). Further, the viability decrease (inhibition) in assay [8] was 8.6% (inactive); in [9] it was 0.45% (inactive). Moreover, the red/green cell ratio (normalised) in [10] is 0.91 (inactive). In addition, the normalised cell number in assay [10] (setting [19]) amounted to 1.01; in assay [10] (setting [20]) it was 0.92. In addition, the fold change was 0.869 (inactive) and 0.823 (inactive) in assay [11] (stronger effect = lower value); 4.43 and 1.17 in assay [11] (setting [21]). Besides, the cell count is 10700 and 9120 in assay [11] (setting [22]); 12300 and 11100 in [11] (setting [23]). The z-score in [12] (setting [24]) was 0.496 (inactive); in [12] (setting [25]) it was 0.0978; in assay [14], 0.455 (inactive). The remaining NAD in assay [13] was 10 nM (inactive).
On to `O=C(O)c1ccc2[nH]cc(CCCCN3CC=C(c4ccccc4)CC3)c2c1`, for which the nuclear beta-catenin stimulation in [2] (at 10 µM) was -0.5% (inactive); in assay [2] (stimulation, at 2 µM) it was -1.8%. Moreover, the insulin secretion stimulation in assay [3] was 2.5% (inactive). Also, the viability decrease in assay [4] was 5.1% (inactive). Also, the tube area decrease in [5] was -17.1% (active). Moreover, in assay [6], the GLP1 secretion stimulation is -2% (inactive). Besides, the inhibition of viability in [7] was 18.8% (inactive). Further, the viability decrease (inhibition) is -17.9% (inactive) in assay [8] and -14.3% (inactive) in [9]. In addition, the fold change was 0.916 (inactive) in [11] (stronger effect = lower value, cell number ratio, induced over uninduced) and 1.13 in [11] (setting [21]). In addition, the cell count in assay [11] (setting [22]) was determined as 8600; in assay [11] (setting [23]), 9380. In addition, the z-score in assay [14] is -0.035 (inactive).
`CC(O)CN1CCN(CC(=O)[O-])CCN(CC(=O)[O-])CCN(CC(=O)[O-])CC1.[Gd+3]` (stereo not given): the nuclear beta-catenin stimulation in assay [2] (at 10 µM) is -1.8% (inactive); in assay [2] (stimulation, at 2 µM) it was -0.7%. The insulin secretion stimulation in assay [3] was 3.6% (inactive). Besides, in [4], the viability decrease is 7.8% (inactive). In [5], the tube area decrease was 9.4% (inactive). Besides, the GLP1 secretion stimulation in assay [6] is -4.3% (inactive). For the same molecule, in assay [7], the inhibition of viability was 0.7% (inactive). The viability decrease (inhibition) in [8] was -1.9% (inactive); in assay [9], -6.4% (inactive). Also, in assay [10], the red/green cell ratio (normalised) is 0.9 (inactive). Moreover, the figures for the normalised cell number in assay [10] (setting [19]) and in assay [10] (setting [20]) were 1.27 and 1.14, respectively. For the same molecule, the fold change is 0.973 (inactive) in [11] (stronger effect = lower value) and 0.913 in assay [11] (setting [21]). For the same molecule, the figures for the cell count in assay [11] (setting [22]) and in assay [11] (setting [23]) were 8990 and 9240, respectively. In addition, the remaining NAD in [13] is 10 nM (inactive).
In general, inhibition refers to the relative decrease from the control value, in per cent. By remaining activity is commonly meant the signal under treatment as a percentage of the control signal. On to `Fc1ccc(C(OCCN2CCN(CCCc3ccccc3)CC2)c2ccc(F)cc2)cc1`, for which the period change in assay [15] was -0.11 h (inactive). Besides, the survival in assay [16] was 2.08 (inactive). For the same molecule, in assay [1], the parasite load remaining is 40.3% (inactive) and 56% (inactive). In assay [1], the viability was 74.4% and 71%. In addition, the inhibition in assay [17] was -2% (inactive). Further, the nuclear beta-catenin stimulation in [2] (at 10 µM) is 21.5% (inactive); in assay [2] (stimulation, at 2 µM) it was -0.6%. Further, the insulin secretion stimulation in [3] is 4.65% (inactive). In [4], the viability decrease was 118% (active). Also, in [5], the tube area decrease was 30.2% (inactive). The GLP1 secretion stimulation in [6] is 7.4% (inactive). The inhibition of viability in assay [7] is 124% (active). The values for the viability decrease (inhibition) in [8] and in assay [9] were 159% (active) and 102% (active), respectively. Moreover, the remaining activity in assay [18] was 111% (inactive). In addition, the fold change was 1.71 (inactive) and 1.06 (inactive) and 1.14 (inactive) in assay [11] (stronger effect = lower value); 0.907 and 1.17 and 0.595 in [11] (setting [21]). In addition, the cell count in [11] (setting [22]) is 1750 and 3970 and 2030; in [11] (setting [23]) it was 1020 and 3730 and 1770. For the same molecule, the z-score in assay [12] (setting [24]) was -0.775 (inactive); in assay [12] (setting [25]), 0.399; in [14], -1.03 (inactive) and -1.23 (inactive).
